TPT1 inh = Candida albicans TPT1 enzyme inhibitors, primary screen, biochemical, fluorescence polarization; tRNA 2'-phosphotransferase TPT1 (Candida albicans SC5314); recombinant caTPT1, FP RNA substrate dephosphorylation; inhibition, % at 5 µM; 0.81% of 300,000 active;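 active = inhibition above the mean of all tested compounds plus 3 SD, set per screening campaign, cut at about 24% in these data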
Calb FLC = C. albicans growth inhibition with fluconazole, primary screen, CaCi-2 strain, Alamar Blue fluorescence | AID 1979, 2009 | 0.57% of 300,000 active | growth inhibition, % (concentration not given with the values) | C. albicans CaCi-2 (fluconazole-resistant clinical isolate) + fluconazole, 48 h;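 active = growth inhibition above about 58% in most replicates, limit read from the data, passing the limit was not always enough; inconclusive = exactly half the replicates above a set limit; inactive = most replicates below a set limit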;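 also: all wells also contain fluconazole at 8 µg/ml as a sub-toxic cotreatment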
IDE cell inh = human IDE inhibitors in live cells, primary screen, fluorescence polarization, HEK cells, FAbetaB substrate; AID 434962, 2010; 0.41% of 320,000 active; FAbetaB cleavage; Insulin-degrading enzyme (Homo sapiens), P14735; inhibition, % at 5.59 µM;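 active = percent inhibition above the average of all tested compounds plus 3 SD, set per screening campaign, cut at about 16% in these data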;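 also: IDE supplied by intact live HEK cells; FP after avidin binding of uncleaved biotin substrate so inhibition keeps polarization high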
Rpn11 block = Rpn11 (PSMD14) deubiquitinase inhibitors, primary screen, biochemical, fluorescence polarization, uHTS; inhibition, % at 20 µM; 0.59% of 360,000 active; human 26S proteasome, Ub4-pepOG fluorescence polarization; 20S core pre-blocked with epoxomicin;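 active = inhibition at 20 µM, scaled to each plate's controls, above about 33%, limit read from the data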
IDE cell activ = human IDE activators in live cells, primary screen, fluorescence polarization, HEK cells, FAbeta-B substrate | FAbeta-B cleavage; 0% vehicle, 100% cell-free pure enzyme wells | 0.073% of 340,000 active | AID 493087, 2011 | activation, % at 5.96 µM;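 active = activation above the mean of all tested compounds plus 3 SD, set per screening campaign, cut at about 17% in these data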
Rin1 Abl inh = inhibitors of Rin1-Abl protein binding, primary screen, biochemical, TR-FRET. Tyrosine-protein kinase ABL1 (Homo sapiens) + Ras and Rab interactor 1 (Homo sapiens), …. inhibition, % at 7.35 µM. 0.4% of 360,000 active. AID 588664, 2011; in the data active = inhibition above about 5%, passing the limit was not always enough
Target sequence (P00519 whole entry, looked up): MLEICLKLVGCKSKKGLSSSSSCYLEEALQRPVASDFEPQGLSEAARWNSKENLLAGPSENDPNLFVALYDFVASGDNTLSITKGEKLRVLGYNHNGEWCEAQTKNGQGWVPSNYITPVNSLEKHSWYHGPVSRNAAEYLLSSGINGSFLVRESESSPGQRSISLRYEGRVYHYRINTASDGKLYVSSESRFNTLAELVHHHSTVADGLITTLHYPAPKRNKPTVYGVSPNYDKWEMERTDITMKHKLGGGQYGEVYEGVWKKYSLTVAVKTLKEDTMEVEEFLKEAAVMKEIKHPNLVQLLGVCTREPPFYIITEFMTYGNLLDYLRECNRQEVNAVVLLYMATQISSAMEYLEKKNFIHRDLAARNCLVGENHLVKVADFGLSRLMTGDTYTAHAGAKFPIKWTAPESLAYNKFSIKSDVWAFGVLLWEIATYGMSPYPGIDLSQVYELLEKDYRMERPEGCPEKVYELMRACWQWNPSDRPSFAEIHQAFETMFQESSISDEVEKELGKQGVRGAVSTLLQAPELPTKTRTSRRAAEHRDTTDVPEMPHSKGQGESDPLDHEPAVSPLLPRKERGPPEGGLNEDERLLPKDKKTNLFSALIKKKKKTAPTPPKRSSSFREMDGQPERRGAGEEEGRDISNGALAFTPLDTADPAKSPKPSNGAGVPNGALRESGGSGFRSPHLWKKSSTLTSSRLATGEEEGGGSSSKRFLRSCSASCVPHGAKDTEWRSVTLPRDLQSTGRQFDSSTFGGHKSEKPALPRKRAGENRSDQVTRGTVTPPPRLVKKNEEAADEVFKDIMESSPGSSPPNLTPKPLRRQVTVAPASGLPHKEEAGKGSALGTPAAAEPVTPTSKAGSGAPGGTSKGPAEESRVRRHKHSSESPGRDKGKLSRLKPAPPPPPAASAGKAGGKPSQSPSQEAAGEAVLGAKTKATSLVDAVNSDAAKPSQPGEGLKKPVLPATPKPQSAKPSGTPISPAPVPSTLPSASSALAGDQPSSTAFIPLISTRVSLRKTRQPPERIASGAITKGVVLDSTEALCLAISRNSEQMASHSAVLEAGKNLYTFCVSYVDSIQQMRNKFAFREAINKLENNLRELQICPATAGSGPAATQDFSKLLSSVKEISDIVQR
Target sequence (Q13671 whole entry, looked up): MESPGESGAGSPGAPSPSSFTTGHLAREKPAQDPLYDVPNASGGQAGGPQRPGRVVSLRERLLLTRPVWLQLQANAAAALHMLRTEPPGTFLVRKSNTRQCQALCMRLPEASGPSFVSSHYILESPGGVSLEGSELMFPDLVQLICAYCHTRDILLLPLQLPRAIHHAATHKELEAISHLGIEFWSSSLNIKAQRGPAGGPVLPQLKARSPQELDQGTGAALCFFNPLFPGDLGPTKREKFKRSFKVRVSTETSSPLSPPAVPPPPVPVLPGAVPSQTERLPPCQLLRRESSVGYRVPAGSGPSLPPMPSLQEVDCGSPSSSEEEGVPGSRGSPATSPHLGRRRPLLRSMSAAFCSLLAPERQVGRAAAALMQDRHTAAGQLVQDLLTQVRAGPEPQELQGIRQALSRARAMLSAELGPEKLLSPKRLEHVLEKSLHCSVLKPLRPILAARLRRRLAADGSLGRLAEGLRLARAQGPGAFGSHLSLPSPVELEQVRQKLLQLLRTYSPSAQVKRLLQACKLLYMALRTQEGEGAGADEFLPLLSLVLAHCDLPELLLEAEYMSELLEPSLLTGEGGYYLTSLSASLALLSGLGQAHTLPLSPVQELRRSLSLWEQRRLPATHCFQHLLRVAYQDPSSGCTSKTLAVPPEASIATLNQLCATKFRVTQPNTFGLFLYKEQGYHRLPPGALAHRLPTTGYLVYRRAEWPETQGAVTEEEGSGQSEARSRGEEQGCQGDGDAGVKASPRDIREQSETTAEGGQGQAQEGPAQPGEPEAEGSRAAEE
Hits are given with their value; i = inactive; ? = inconclusive; nt = no result given. An excerpt weighted towards active compounds, which were near 2.3% of everything screened.

SMILES | TPT1 inh | Calb FLC | IDE cell inh | Rpn11 block | IDE cell activ | Rin1 Abl inh
COc1ccc(C(NC(=O)C(C)C)c2ccc3cccnc3c2O)cc1 (configuration not stated) | i | 86.2 | i | i | i | i
CCOC(=O)c1cccc(P(C)(C)=O)c1 | i | i | i | i | 19 | i
Cc1ccnc(SCC(=O)Nc2sccc2C#N)n1 | i | i | i | i | i | i
CCN(CC)CCNC(=O)CS(=O)Cc1nc(-c2ccccc2Cl)oc1C (configuration not stated) | i | i | i | i | 17.7 | i
COc1cc(OC)c(C(=O)c2ccccc2[N+](=O)[O-])c(OC)c1 | nt | nt | nt | i | nt | i
Cc1nc2ccccc2n1C1CC(=O)N(N(C)C)C1=O (configuration not stated) | i | i | i | i | i | i
COc1cccc(F)c1C(C[N+](=O)[O-])c1c(N)n(C)c(=O)n(C)c1=O (configuration not stated) | i | 101.3 | i | i | i | i
CC(=O)Cc1nsc(Nc2ccc(Cl)cc2)n1 | i | 117.5 | i | i | i | i
Cc1cc(Oc2ccccc2)nc(-c2ccccc2O)n1 | i | 104.2 | i | i | i | i
O=c1c2ccccc2nc(-c2ccc(Cl)cc2Cl)n1O | i | 83.8 | i | i | i | i
CCc1ccc(S(=O)(=O)N2CC(=O)Nc3ccccc32)cc1 | i | i | i | i | i | i
CC(=O)c1cc(C(=O)N2CCc3c([nH]c4ccccc34)C2C2CCCCC2)[nH]n1 (configuration not stated) | i | 90.9 | i | i | i | i
Cc1ccc(S(=O)(=O)C(C#N)c2nc3ccccc3nc2N2CCN(C)CC2)cc1C (configuration not stated) | i | 82.9 | i | i | i | i
CC(=O)NCCN=Cc1sc2ccccc2c1O | i | i | i | i | i | i
Cc1ccc(NC(=O)CNC(=O)c2ccc(Oc3ccccc3)cc2)nc1 | i | 89 | i | i | i | i
Nc1n[nH]c(-c2cccc([N+](=O)[O-])c2)n1 | i | 93 | i | i | i | i
Nc1ccc(N)c(C(=O)O)c1 | i | i | i | i | i | 13
Cc1ccc(C(=O)CC(=O)c2ccc(C(C)(C)C)cc2)cc1 | i | 108.5 | i | i | i | i
Cn1cccc1/C=C1\SC(=Nc2ccccc2)NC1=O | i | i | i | i | i | i
CC1CC1C(=O)OCC(=O)Nc1cccc(Br)c1 (configuration not stated) | nt | nt | nt | i | i | i
O=C(NNC(=S)Nc1ccc(Cl)cc1)c1ccccc1OC(F)F | i | 102.4 | i | i | i | i
Cc1cc(Br)ccc1OCC(=O)NNC(=O)C(=O)Nc1ccccc1 | i | 89 | i | i | i | i
COc1ccc(/C=C(/NC(=O)c2ccccc2)c2nc3ccc(Cl)cc3[nH]2)cc1OC | i | 70.2 | i | i | i | i
Cc1ccc(NC(=O)c2ccc3nccnc3c2)c(C)c1 | i | i | i | i | i | i
Oc1ccccc1C(Nc1nccs1)c1ccc2cccnc2c1O (configuration not stated) | i | 94.5 | i | i | i | i
SMILES | TPT1 inh | Calb FLC | IDE cell inh | Rpn11 block | IDE cell activ | Rin1 Abl inh
CN(CC(=O)Nc1cccc(C#N)c1)Cc1ccc(Cl)cc1 | i | i | i | i | i | i
CCn1cc(C(=O)N2CCCC(N3CCN(c4ccccc4C)CC3)C2)cn1 (configuration not stated) | i | i | i | i | i | i
O=C1CC(c2ccccc2)CC(=NCCO)/C1=C(\O)CCCN1C(=O)c2ccccc2C1=O (configuration not stated) | i | 64 | i | i | i | i
Cc1occc1C(=O)Nc1nnc(C(F)(F)F)s1 | i | i | i | i | i | i
Cc1cccc(OC(C)C(=O)Nc2ccccc2C(=O)N2CCCCC2)c1 (configuration not stated) | i | i | i | i | i | i
CCn1c(SCc2nc3ccccc3c(=O)[nH]2)nc2ccccc2c1=O | i | i | i | i | i | i
COc1ccc(F)cc1S(=O)(=O)n1nc(C)cc1C | i | i | i | i | i | i
O=C(NNC(=O)c1cccc2ccccc12)c1ccc(Cl)cc1Cl | nt | nt | nt | i | i | i
